# Experimental data reported in PubChem BioAssay (NCATS).
# Inconclusive results are not listed. A call without a number means that no potency is given here. Values without a mark were called inactive. Calls of active or inactive are those of the source. Calls follow the shape of the dose curve; as a rule, active = well fitted curve in the direction sought with a large enough effect; inconclusive = small, poorly fitted or top-dose-only effect, or another doubt; inactive = no such curve, though single readings can be large; an effect the other way counts as inactive or inconclusive. Where a SMILES comes first, the peptide text is derived from it. Bridges are numbered along the chain shown (N, C = ends). [ ]: non-standard residue; d: D form. NMeY = CN[CH](Cc1ccc(O)cc1)C(=O)O
# Tests used:
# HaCat [1] = assay: Cytotoxic Profiling of Annotated Libraries Using Quantitative High-Throughput Screening (AID 1296008); conditions: Five cell lines viability, CellTiter-Glo ATP luminescence, 48-72 h; max response: stronger effect = lower value; also: nearly all actives have a fitted effect of over 60% in size; also: potency is read from the fitted curve at half-maximal effect
# How it was run: (§1)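 Cells exposed to compounds for 48 or 72 hr at 37 degrees Celsius. Viability read as ATP-coupled luminescence with CellTiter-Glo after 10 min at room temperature.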
# KB-3-1 = assay: as above; conditions: Five cell lines viability, CellTiter-Glo ATP luminescence, 48-72 h; max response: stronger effect = lower value
# How it was run: as §1
# NIH3T3 [2] = assay: as above; conditions: Five cell lines viability, CellTiter-Glo ATP luminescence, 48-72 h; max response: stronger effect = lower value
# How it was run: as §1
# HACAT [3] = assay: qHTS assay to identify novel small-molecules to repurpose for Merkel cell carcinoma treatment (AID 1296009); conditions: MCC and control cell lines, CellTiter-Glo viability, 72 h; series mostly up to 44.8 µM; also: nearly all actives have a fitted effect of over 60% in size
# How it was run: (§2)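 CellTiter-Glo luminescence after 72 hr compound exposure at 37 degree celsius gave cell viability. Libraries NPC and MIPE were run as 8- and 11-point dose responses; RLUs normalized to DMSO (negative) and no-cell (cytotoxicity) controls.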
# C33A = assay: Primary qHTS to identify gynecologic anti-cancer compounds using libraries of approved drugs and bioactive compounds (AID 1345084); conditions: Gynecologic cancer cell panel viability, ATPlite luminescence, 48 h; series mostly up to 57.5 µM; also: nearly all actives have a fitted effect of over 55% in size
# How it was run: (§3)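 Five-concentration response, 48 h; readout is ATP-driven luciferase luminescence.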
# CAOV3 = assay: as above; conditions: Gynecologic cancer cell panel viability, ATPlite luminescence, 48 h; series mostly up to 57.5 µM
# How it was run: as §3
# CASKI = assay: as above; conditions: Gynecologic cancer cell panel viability, ATPlite luminescence, 48 h; series mostly up to 57.5 µM
# How it was run: as §3
# Es-2 = assay: as above; conditions: Gynecologic cancer cell panel viability, ATPlite luminescence, 48 h; series mostly up to 57.5 µM
# How it was run: as §3
# HeLa = assay: as above; conditions: Gynecologic cancer cell panel viability, ATPlite luminescence, 48 h; series mostly up to 57.5 µM
# How it was run: as §3
# Hek293T [4] = assay: as above; conditions: Gynecologic cancer cell panel viability, ATPlite luminescence, 48 h, control line for the selectivity index; series mostly up to 57.5 µM
# How it was run: as §3
# JEG-3 = assay: as above; conditions: Gynecologic cancer cell panel viability, ATPlite luminescence, 48 h; series mostly up to 57.5 µM
# How it was run: as §3
# OV90 = assay: as above; conditions: Gynecologic cancer cell panel viability, ATPlite luminescence, 48 h; series mostly up to 57.5 µM
# How it was run: as §3
# NIH3T3 [5] = assay: qHTS assay to identify novel small-molecules to repurpose for Merkel cell carcinoma treatment (AID 1296009); conditions: MCC and control cell lines, CellTiter-Glo viability, 72 h; at 44.8 µM (top of the series) unless noted; also: nearly all actives have a fitted effect of over 60% in size
# How it was run: as §2
# HEK293T [6] = assay: as above; conditions: MCC and control cell lines, CellTiter-Glo viability, 72 h; at 44.8 µM (top of the series) unless noted
# How it was run: as §2
structure (smiles),measurement,setting,value
Cc1cc(C(=O)Nc2cccc(C(=O)Nc3cccc(C(F)(F)F)c3)c2)on1,outcome,HaCat [1],inactive
same,max response,KB-3-1,-0.787%
same,max response,NIH3T3 [2],-17%
same,Potency,HACAT [3],inactive
same,Potency,C33A,inactive
same,Potency,CAOV3,inactive
same,Potency,CASKI,inactive
same,Potency,Es-2,inactive
same,Potency,HeLa,inactive
same,Potency,Hek293T [4],inactive
same,Potency,JEG-3,inactive
same,Potency,OV90,inactive
COC(=O)C12C(=O)C(C)=C(O)C1(C)C(C)=CC1C3(CO)CCC(O)C(C)(C)C3CCC12C (stereo unspecified),outcome,HaCat [1],inactive
same,max response,KB-3-1,-2.12%
same,max response,NIH3T3 [2],-3.91%
same,Potency,HACAT [3],inactive
same,Potency,C33A,inactive
same,Potency,CAOV3,inactive
same,Potency,CASKI,inactive
same,Potency,Es-2,inactive
same,Potency,HeLa,inactive
same,Potency,Hek293T [4],inactive
same,Potency,JEG-3,inactive
same,Potency,OV90,inactive
CCC1C(=O)N(C)c2cnc(Nc3ccc(C(=O)NC4CCC(N5CCN(CC6CC6)CC5)CC4)cc3OC)nc2N1C(C)C (stereo unspecified),Potency,HaCat [1],36.6 nM (active)
same,Potency,KB-3-1,5.2 nM (active)
same,Potency,NIH3T3 [2],1640 nM (active)
CCC(C)C1NC(=O)C2CCCN2C(=O)C(NC(C)=O)C(C)OC(=O)C(Cc2ccc(OC)cc2)N(C)C(=O)C2CCCN2C(=O)C(C(C)C)NC1=O (stereo unspecified) (Ac-TPIVP[NMeY](Me); ester 1-C; configuration not given here),outcome,HaCat [1],inactive
same,max response,KB-3-1,-2.69%
same,outcome,NIH3T3 [2],inactive
same,Potency,HACAT [3],inactive
same,outcome,NIH3T3 [5],inactive [at 17.4 µM]
same,Potency,C33A,inactive
same,Potency,CAOV3,inactive
same,Potency,CASKI,inactive
same,Potency,Es-2,inactive
same,Potency,HeLa,inactive
same,Potency,Hek293T [4],inactive
same,Potency,JEG-3,inactive
same,Potency,OV90,inactive
COC(=O)C1=CO[C@@H](O[C@@H]2O[C@H](CO)[C@@H](O)[C@H](O)[C@H]2O)[C@@H]2C(COC(C)=O)=C[C@H](O)[C@H]12,outcome,HaCat [1],inactive
same,outcome,KB-3-1,inactive
same,outcome,NIH3T3 [2],inactive
same,Potency,HACAT [3],inactive
same,outcome,NIH3T3 [5],inactive [at 17.4 µM]
same,Potency,C33A,inactive
same,Potency,CAOV3,inactive
same,Potency,CASKI,inactive
same,Potency,Es-2,inactive
same,Potency,HeLa,inactive
same,Potency,Hek293T [4],inactive
same,Potency,JEG-3,inactive
C/C=C/C=C/C(O)=C1\C(=O)[C@]2(C)C3C(C(=O)CC/C=C/C)=C(O)C4(C)C1[C@]1(C)O[C@@]4(O)[C@@]3(C)O[C@@]12O,outcome,HaCat [1],inactive
same,max response,KB-3-1,8.54%
same,max response,NIH3T3 [2],1.07%
same,Potency,HACAT [3],inactive
same,Potency,C33A,inactive
same,Potency,CAOV3,inactive
same,Potency,CASKI,inactive
same,Potency,Es-2,inactive
same,Potency,HeLa,inactive
same,Potency,Hek293T [4],inactive
same,Potency,JEG-3,inactive
COC(=O)C1=CO[C@@H](O[C@@H]2O[C@H](CO)[C@@H](O)[C@H](O)[C@H]2O)[C@H]2[C@@H]1C=C[C@@]21C=C([C@H](C)O)C(=O)O1,outcome,HaCat [1],inactive
same,outcome,KB-3-1,inactive
same,max response,NIH3T3 [2],3.5%
same,Potency,HACAT [3],inactive
same,Potency,C33A,inactive
same,Potency,CAOV3,inactive
same,Potency,CASKI,inactive
same,Potency,Es-2,inactive
same,Potency,HeLa,inactive
same,Potency,Hek293T [4],inactive
same,Potency,JEG-3,inactive
same,Potency,OV90,inactive
CC(C)=C/C=C\[C@H](C)[C@H]1CC[C@]2(C)C[C@@H]3C(C)=CC(=O)C3/C(CO)=C\C[C@@H]12 (stereo partly specified),outcome,HaCat [1],inactive
same,outcome,KB-3-1,inactive
same,max response,NIH3T3 [2],3.13%
same,Potency,HACAT [3],inactive
same,Potency,C33A,inactive
same,Potency,CAOV3,inactive
same,Potency,CASKI,inactive
same,Potency,Es-2,inactive
same,Potency,HeLa,inactive
same,Potency,Hek293T [4],inactive
same,Potency,JEG-3,inactive
same,Potency,OV90,inactive
Oc1ccc2nc(CN3CCC(Cc4ccccc4F)CC3)[nH]c2c1,outcome,HaCat [1],inactive
same,max response,KB-3-1,-7.21%
same,max response,NIH3T3 [2],-12%
same,Potency,HACAT [3],inactive
same,Potency,C33A,inactive
same,Potency,CAOV3,inactive
same,Potency,CASKI,inactive
same,Potency,Es-2,inactive
same,Potency,HeLa,inactive
same,Potency,Hek293T [4],inactive
same,Potency,JEG-3,inactive
same,Potency,OV90,inactive
CC1(C)CCC[C@@]2(C)C1[C@H](OC(=O)/C=C/C=C/C(=O)O)C=C1COC(=O)[C@@]12O (stereo partly specified),outcome,HaCat [1],inactive
same,max response,KB-3-1,0.106%
same,outcome,NIH3T3 [2],inactive
same,Potency,HACAT [3],inactive
same,outcome,NIH3T3 [5],inactive
same,Potency,C33A,inactive
same,Potency,CAOV3,inactive
same,Potency,CASKI,inactive
same,Potency,Es-2,inactive
same,Potency,HeLa,inactive
same,Potency,Hek293T [4],inactive
same,Potency,JEG-3,inactive
same,Potency,OV90,inactive
CC1=C2C(O)C(=O)OC(c3ccoc3)C2(C)CCC1O (stereo unspecified),outcome,HaCat [1],inactive
same,outcome,KB-3-1,inactive
same,max response,NIH3T3 [2],3.37%
same,Potency,HACAT [3],inactive
same,Potency,C33A,inactive
same,Potency,CAOV3,inactive
same,Potency,CASKI,inactive
same,Potency,Es-2,inactive
same,Potency,HeLa,inactive
same,Potency,Hek293T [4],inactive
same,Potency,JEG-3,inactive
same,Potency,OV90,inactive
C=CC(C)(C)c1[nH]c2cc3c(cc2c1CC1NC(=O)C2CCCN2C1=O)C=CC(C)(C)O3 (stereo unspecified),outcome,HaCat [1],inactive
same,max response,KB-3-1,8.42%
same,outcome,NIH3T3 [2],inactive
same,Potency,HACAT [3],inactive
same,outcome,HEK293T [6],inactive [at 17.4 µM]
same,outcome,NIH3T3 [5],inactive [at 17.4 µM]
same,Potency,C33A,inactive
same,Potency,CAOV3,inactive
same,Potency,CASKI,inactive
same,Potency,Es-2,inactive
same,Potency,HeLa,inactive
same,Potency,Hek293T [4],inactive
same,Potency,JEG-3,inactive
same,Potency,OV90,inactive
C[C@@H]1O[C@@H](O[C@@H]2[C@@H](O)[C@@H](O[C@]3(CO)O[C@H](CO)[C@@H](O)[C@@H]3OC(=O)/C=C/c3ccc(O)cc3)O[C@H](CO)[C@H]2OC(=O)/C=C/c2ccc(O)cc2)[C@H](O)[C@H](O)[C@H]1O[C@@H]1O[C@@H](C)[C@H](O[C@@H]2OC[C@](O)(CO)[C@H]2O)[C@@H](O)[C@H]1O,outcome,HaCat [1],inactive
same,max response,KB-3-1,3.92%
same,max response,NIH3T3 [2],-0.786%
same,outcome,HACAT [3],inactive [at 9.27 µM]
same,outcome,HEK293T [6],inactive [at 9.27 µM]
same,"activity change, negative = cytotoxicity",C33A,8.98% [at 11.6 µM]
same,"activity change, negative = cytotoxicity",CAOV3,0.132% [at 11.6 µM]
same,"activity change, negative = cytotoxicity",CASKI,12.2% [at 11.6 µM]
same,"activity change, negative = cytotoxicity",Es-2,-1.87% [at 11.6 µM]
same,"activity change, negative = cytotoxicity",HeLa,10.7% [at 11.6 µM]
same,"activity change, negative = cytotoxicity",Hek293T [4],-1.85% [at 11.6 µM]
same,"activity change, negative = cytotoxicity",JEG-3,3.39% [at 11.6 µM]
same,"activity change, negative = cytotoxicity",OV90,-2.82% [at 11.6 µM]
